High-throughput results deposited in PubChem by National Center for Advancing Translational Sciences (NCATS).
Shown are actives, neighbours in structure and some others; about 8% of the full set was active somewhere.
Marburg entry inh: Marburg virus entry inhibition | Marburg virus pseudotyped entry inhibition, cell reporter | Potency, µM (series often up to 37.8 µM), for inactives: at the highest dose activity change, negative = inhibition, usual class: inhibitors | actives 1.8% (n = 300,000) | AID 540276; calls by dose curve; tested in HEK293 cells; also: potency is read from the fitted curve at half-maximal effect; % is scaled to controls: 0 for no effect and ±100 for the full control effect
SARS PLpro yeast: inhibitors of SARS-CoV papain-like protease in yeast. S. cerevisiae expressing SARS-CoV PLpro, growth rescue. Potency, µM (top dose mostly 32.9 µM), inactives show at the highest dose activity, positive = growth rescue, hits mostly activators. actives 0.19% (n = 330,000). AID 485353; calls by dose curve; also: potency is read from the fitted curve at half-maximal effect; 0% is about no effect; nearly all actives have a fitted effect of over 55% in size
HCV inhibitor: inhibitors of hepatitis C virus infection; actives 3.4% (n = 340,000); Huh7.5.1 HCVcc-Cre infection, luciferase reporter, 44 h; Potency, µM (series often up to 41.8 µM), for inactives: at the highest dose activity change, negative = inhibition, actives largely listed as inhibitors; active = well fitted inhibition curve with a large enough effect; inconclusive = small, poorly fitted or top-dose-only effect, or another doubt; inactive = no such curve, though single readings can be large or run the other way; also: potency is read from the fitted curve at half-maximal effect; % is scaled to controls: 0 for no effect and ±100 for the full control effect
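Whole-lifecycle infectious HCVcc-Cre system; cells 1,000/well, compound then virus (~0.5 moi) added 4 h after plating, 44 h culture. Luciferase read 15 sec following 15 min substrate incubation, room temp.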
HCMV antiviral: inhibitors of human cytomegalovirus; HFF cells, HCMV-luciferase reporter, 72 h; hits give low values; activity change, negative = inhibition, % at 57.5 µM; actives 4.5% (n = 410,000); AID 1259415; in the data active = activity change below about -60%; inconclusive = no clear call, values can overlap the other calls; inactive = above about -39%; also: % is scaled to controls: 0 for no effect and ±100 for the full control effect
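After 16 h attachment at 37C, HFF cells received test compound and HCMV-luciferase (1 PFU/cell); reporter luminescence read 72 h later, data normalized against buffer-only and known inhibitor Salinomycin.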
LASV entry inh: blocks Lassa virus binding to or entry into cells | actives 1.2% (n = 300,000) | Lassa virus pseudotype entry inhibition, cell reporter | Potency, µM (series often up to 37.9 µM), for inactives: top-dose activity change, negative = inhibition, hits mostly inhibitors; calls by dose curve; tested in HEK293 cells; also: potency is read from the fitted curve at half-maximal effect; % is scaled to controls: 0 for no effect and ±100 for the full control effect; nearly all actives have a fitted effect of over 50% in size
FMDV inh: antivirals against foot and mouth disease virus. FMDV antiviral cell-based qHTS. Potency, µM (titrated, usually from 57.9 µM), without a hit: at the highest dose activity change, negative = inhibition, most hits filed as inhibitors. actives 1.2% (n = 410,000); calls by dose curve; tested in HEK293T cells; also: read-out not given here; potency is read from the fitted curve at half-maximal effect; % is scaled to controls: 0 for no effect and ±100 for the full control effect; nearly all actives have a fitted effect of over 45% in size
Active calls of the source: *; u = inconclusive; x = not tested or not shown; ! = not confirmed by another sample; [ ] = another dose, or the depositor's remark.

SMILES	Marburg entry inh	SARS PLpro yeast	HCV inhibitor	HCMV antiviral	LASV entry inh	FMDV inh
CC(=O)N1CCc2c(sc(NC(=O)c3ccc([N+](=O)[O-])o3)c2C(N)=O)C1	x	x	x	-101.0*	x	-2.0%
CCc1nc2c(cnn2-c2ccc(Cl)cc2)c(=O)n1-c1ccc(OC)cc1	u	7.1%	11.2µM*	-36.5	u	u
O=[N+]([O-])c1cccc(N/N=C/c2cccc(O)c2O)c1	u	-6.0%	u	28.2	-15.2%	25.8%
COc1ccc([C@H]2CC(=O)C=C(c3cc(F)ccc3F)C2)cc1OC	x	2.3%	11.2µM*	-2.8	x	31.6µM*
CCC1CCCCN1CCCNC(=O)c1ccc2c(c1)N(Cc1ccccc1F)C(=O)c1ccccc1S2(=O)=O (stereo not drawn)	u	x	x	-101.5*	u	-7.2%
Cc1ccc(C)c(CNC(=O)CCn2cccn2)c1	x	x	x	33.2	12.2%[46.1 µM]	2.5%
COc1ccc(CN2C(=O)C(n3ccc4ccccc43)c3ccccc32)cc1 (stereo not drawn)	x	x	x	13.6	x	x
Cc1cccc2c1nc(-c1ccccc1)n1nnnc21	-1.7%	1.4%	-28.6%	-60.2*	-8.2%	-1.0%
COc1cccc(C(=O)NNC(=O)C(=O)N2CCCCC2)c1	18.0%[46.1 µM]	0.7%	11.0%	-67.4*	-10.8%	10.7%
COc1ccc(Cl)cc1NC(=O)CN(C)C(=O)c1sc2ccccc2c1Cl	x	0.6%	12.6µM*	2.7	x	-14.7%
CC(Sc1nnc(C2CC2)n1N)C(=O)NC1CCCCC1C (stereo not drawn)	-12.5%	2.0%	16.7%	4.8	11.0%	-16.9%
CCCC(=O)N1CCCC1(C)C(=O)Nc1ccc(OC(F)F)cc1 (stereo not drawn)	x	x	x	14.2	x	-12.8%
O=C(Nc1ccc(Oc2ccccc2)nc1)C1CCN(Cc2ccco2)CC1	u	0.0%	u	-37.6	2.2%	0.0%
CCCCCCCC1c2c(c(C)c(C)oc2=O)Oc2c(C)c(C)oc(=O)c21	x	2.4%	2.5%	-13.6	x	29.0%
Cc1ccc(C)c(CSc2ccc3nnc(-c4ccccn4)n3n2)c1	u	-0.6%	u	-22.2	u	22.4µM*
COc1cccc(CNC(=O)c2ccc3oc(=O)n(Cc4ccccc4)c3c2)c1	x	x	x	-12.3	u	-29.3%
CCCCCC(=O)N/N=C/c1ccc([N+](=O)[O-])o1	u	-0.6%	u	-23.4	u	-11.3%
COc1ccc(NC(=O)CSc2ccccn2)cc1OC	-3.6%	x	4.7%	8.6	0.5%	31.2%
CCc1nc(SCC(=O)N2CC(=O)Nc3ccccc32)c2c(C)c(C)sc2n1	u	0.7%	-16.3%	34.2	-27.8%	x
Fc1ccccc1CCNc1c2c(nc3ncnn13)CCCC2	6.31µM*	0.3%	u	-77.4*	-13.6%[46.1 µM]	-24.9%
COCCNC(=O)Cn1nc(-c2ccc(Cl)cc2)c2ccccc2c1=O	-0.1%[46.1 µM]	-0.7%	1.4%	7.3	-1.3%[46.1 µM]	-11.5%
CCOc1ccccc1NC(=S)NCCc1ccc(F)cc1	x	-0.4%	u	-64.8*	x	22.0%
C[C@@H](CN1CCN(C)CC1)OC(=O)c1ccc(Cl)cc1Cl	11.6%	x	x	x	x	x
COc1ccc(C)cc1NC(=O)CCC(=O)Nc1ccc2nc(N3CCN(C)CC3)cc(C)c2c1	u	3.8%	10µM*	x	-4.0%	-10.0%
CNC(=O)c1ccc(-c2sc3nc(N4CCOCC4)c4c(c3c2N)CC(C)(C)OC4)o1	u	3.4%	u	115.7	u	-14.0%
SMILES	Marburg entry inh	SARS PLpro yeast	HCV inhibitor	HCMV antiviral	LASV entry inh	FMDV inh
CCOc1ccccc1CNC(=O)Cn1nc(C)c2nn(-c3ccc(Cl)cc3)c(C)c2c1=O	x	x	x	u	4.9%[46.1 µM]	u
COc1ccc2cc3c(N)nn(C(=O)c4ccccc4[N+](=O)[O-])c3nc2c1	u	4.6%	u	-70.0*	u	-11.9%
O=C(CCCN1C(=O)/C(=C\c2cccc(Br)c2)SC1=S)Nc1ccc(C(=O)O)cc1	x	x	x	u	x	22.1%
COc1ccc(O)c(/C=N/NC(=O)CN2CCS(=O)(=O)CC2)c1	10.8%[46.1 µM]	-3.8%	-21.8%	-10.3	-4.4%[46.1 µM]	-11.3%
c1ccc2c(Nc3nc(N4CCOCC4)c4ccccc4n3)cccc2c1	u	-129.7%	u	-32.2	u	28.2µM*
N#CC12COC3(CCCCC3C1(C#N)C#N)OC2=N (stereo not drawn)	u	-0.3%	-11.0%	15.7	1.5%	28.2µM*
